# Measurements taken from the supplement of paper PMC10477191.
# ± gives the standard deviation of the averaged measurements.
# How the values were obtained:
# Test in all cases: odor-evoked OSN spike response (post minus pre-stimulus); higher = stronger neuronal excitation
# Settings in all cases: odor dilution: 10^-4
# [1] = test system: Drosophila ezoana antennal basiconic sensillum ab1
# Outline: (§1)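 Spike frequency was compared between 1-second windows before and after each stimulus in Auto Spike software. That change, averaged over replicate sensilla, is the response. Each stimulus was a 500 ms air pulse over filter paper carrying 10 µl of odorant at 10^−4 in mineral oil or DMSO, delivered into a humidified, charcoal-filtered 1.5 l min^−1 stream. A tungsten electrode recorded at the base of antennal basiconic sensilla of restrained adult flies, with up to 3 sensilla per fly.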
# [2] = test system: Drosophila ezoana antennal basiconic sensillum ab3
# Outline: as §1
# [3] = test system: Drosophila virilis antennal basiconic sensillum AB1
# Outline: as §1
# [4] = test system: Drosophila ezoana antennal basiconic sensillum ab2
# Outline: as §1
# [5] = test system: Drosophila ezoana antennal basiconic sensillum ab9
# Outline: as §1
# [6] = test system: Drosophila virilis antennal basiconic sensillum AB11
# Outline: as §1
# [7] = test system: Drosophila virilis antennal basiconic sensillum AB2
# Outline: as §1
# [8] = test system: Drosophila virilis antennal basiconic sensillum AB9
# Outline: as §1
# [9] = test system: Drosophila ezoana antennal basiconic sensillum ab8
# Outline: as §1
# [10] = test system: Drosophila virilis antennal basiconic sensillum AB3
# Outline: as §1
# [11] = test system: Drosophila virilis antennal basiconic sensillum AB6
# Outline: as §1
# [12] = test system: Drosophila virilis antennal basiconic sensillum AB7
# Outline: as §1
# [13] = test system: Drosophila virilis antennal basiconic sensillum AB8
# Outline: as §1
structure (smiles),measurement,setting,value
COC(=O)c1ccccc1O [Methyl salicylate],odor-evoked OSN spike response,[1],52.1 ± 33 spikes/s
same,odor-evoked OSN spike response,[2],64.8 ± 22 spikes/s
same,odor-evoked OSN spike response,[3],49 ± 22 spikes/s
CC(C)OC(=O)c1ccccc1 [isopropyl benzoate],odor-evoked OSN spike response,[4],91.2 ± 45 spikes/s
same,odor-evoked OSN spike response,[2],54.9 ± 29 spikes/s
same,odor-evoked OSN spike response,[5],58.6 ± 20 spikes/s
same,odor-evoked OSN spike response,[6],54 ± 12 spikes/s
same,odor-evoked OSN spike response,[7],45.6 ± 23 spikes/s
CCCCCCCC(C)O (centres undefined) [2-nonanol],odor-evoked OSN spike response,[2],55 ± 26 spikes/s
COC(=O)c1ccccc1 [methyl benzoate],odor-evoked OSN spike response,[4],55.9 ± 36 spikes/s
same,odor-evoked OSN spike response,[5],125 ± 48 spikes/s
same,odor-evoked OSN spike response,[8],86.1 ± 27 spikes/s
CCOC(=O)C(C)O (centres undefined) [Ethyl lactate],odor-evoked OSN spike response,[1],70.3 ± 53 spikes/s
same,odor-evoked OSN spike response,[2],129 ± 36 spikes/s
same,odor-evoked OSN spike response,[9],51.4 ± 27 spikes/s
same,odor-evoked OSN spike response,[5],66.3 ± 26 spikes/s
same,odor-evoked OSN spike response,[3],128 ± 32 spikes/s
same,odor-evoked OSN spike response,[10],156 ± 44 spikes/s
same,odor-evoked OSN spike response,[11],50 ± 22 spikes/s
same,odor-evoked OSN spike response,[12],52.6 ± 7.5 spikes/s
same,odor-evoked OSN spike response,[13],44.8 ± 12 spikes/s
same,odor-evoked OSN spike response,[8],72.4 ± 20 spikes/s
CCCCCCOC(C)=O [Hexyl acetate],odor-evoked OSN spike response,[2],121 ± 33 spikes/s
same,odor-evoked OSN spike response,[9],88.7 ± 39 spikes/s
same,odor-evoked OSN spike response,[13],35.3 ± 18 spikes/s
same,odor-evoked OSN spike response,[8],53.3 ± 21 spikes/s
CCCCCCCC/C=C\CCCCCCCC(=O)O [Oleic acid],odor-evoked OSN spike response,[4],43.9 ± 26 spikes/s
CCCCCCCC(C)=O [2-nonanone],odor-evoked OSN spike response,[2],57.8 ± 38 spikes/s
CC(=O)c1ccccc1 [Acetophenone],odor-evoked OSN spike response,[9],71.8 ± 25 spikes/s
same,odor-evoked OSN spike response,[5],68.3 ± 26 spikes/s
CCOC(=O)c1ccccc1 [ethyl benzoate],odor-evoked OSN spike response,[4],69.5 ± 30 spikes/s
same,odor-evoked OSN spike response,[2],64 ± 27 spikes/s
same,odor-evoked OSN spike response,[5],105 ± 28 spikes/s
same,odor-evoked OSN spike response,[6],23.1 ± 7.8 spikes/s
same,odor-evoked OSN spike response,[8],85.5 ± 21 spikes/s
CCCOC(C)=O [propyl acetate],odor-evoked OSN spike response,[2],50 ± 27 spikes/s
same,odor-evoked OSN spike response,[9],51 ± 32 spikes/s
same,odor-evoked OSN spike response,[5],60.9 ± 37 spikes/s
same,odor-evoked OSN spike response,[8],84.2 ± 24 spikes/s
CCCC(=O)OCC [ethyl butanoate],odor-evoked OSN spike response,[7],71.9 ± 26 spikes/s
same,odor-evoked OSN spike response,[12],68.8 ± 9.7 spikes/s
same,odor-evoked OSN spike response,[8],75.9 ± 26 spikes/s
CC(=O)C(C)O (centres undefined) [acetoin],odor-evoked OSN spike response,[1],79.9 ± 48 spikes/s
same,odor-evoked OSN spike response,[2],135 ± 51 spikes/s
same,odor-evoked OSN spike response,[5],57.3 ± 30 spikes/s
same,odor-evoked OSN spike response,[3],82.8 ± 39 spikes/s
same,odor-evoked OSN spike response,[10],226 ± 54 spikes/s
same,odor-evoked OSN spike response,[8],97.4 ± 24 spikes/s
CCCCC(C)O (centres undefined) [2-hexanol],odor-evoked OSN spike response,[2],55 ± 32 spikes/s
same,odor-evoked OSN spike response,[12],61.4 ± 9.6 spikes/s
CC(C)=CCCC(C)=CC=O (mixture of isomers) [citral],odor-evoked OSN spike response,[2],52.2 ± 25 spikes/s
same,odor-evoked OSN spike response,[5],55.8 ± 30 spikes/s
CCCC(O)CC (centres undefined) [3-hexanol],odor-evoked OSN spike response,[9],52.3 ± 27 spikes/s
same,odor-evoked OSN spike response,[12],57 ± 28 spikes/s
